# PubChem BioAssay (NCI)
# This is part of a sample that, as a whole, favours compounds with a hit. Of some 83,000 tested, about 20% had one in any assay.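 Step 1: grow cells in 96-well plates. Step 2: add test compound at a single concentration. Step 3: incubate 48 h. Step 4: record percent growth.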 Values without a mark were called inactive. Calls of active or inactive are those of the source. How the source made its calls: active means growth percent below 10; inactive means the rest.
# Legend:
# Experiment in all cases: NCI-60 one-dose screen, 48 h (100 = growth as untreated, 0 = no growth, -100 = all killed)
# Settings in all cases: 10 µM unless noted
# EKVX NSCLC = test system: EKVX NSCLC
# SN12C renal = test system: SN12C renal
# UO-31 renal = test system: UO-31 renal
# TK-10 renal = test system: TK-10 renal
# ACHN renal = test system: ACHN renal
# CAKI-1 renal = test system: CAKI-1 renal
# A498 renal = test system: A498 renal
# CCRF-CEM leukemia = test system: CCRF-CEM leukemia
# MOLT-4 leukemia = test system: MOLT-4 leukemia
# SR leukemia = test system: SR leukemia
SMILES,growth (EKVX NSCLC),growth (SN12C renal),growth (UO-31 renal),growth (TK-10 renal),growth (ACHN renal),growth (CAKI-1 renal),growth (A498 renal),growth (CCRF-CEM leukemia),growth (MOLT-4 leukemia),growth (SR leukemia)
O=C(Cn1ccnc1)NC(c1ccccc1)c1ccccc1,97.5%,97%,89.5%,97.5%,91.9%,96.7%,67.6%,108%,107%,98.4%
N=C(N)/N=C(\CCc1nc2ccccc2[nH]1)c1nc2ccccc2[nH]1,92.7%,85.6%,67.6%,105%,92.3%,93.6%,111%,99.5%,107%,83.9%
Nc1ccc(C2=Nc3cccc4cccc(c34)S2)cc1,67.3%,94.2%,60.4%,88.3%,81.3%,75.7%,55.9%,68.4%,82.2%,57.5%
CN(CC(=O)Nc1nc2ccccc2[nH]1)S(=O)(=O)c1ccc(Cl)cc1,95.4%,93.9%,28.8%,118%,83.5%,89.8%,91.7%,44.6%,58.5%,89.9%
CCC(=O)Nc1ccccc1C#C/C=C\C#Cc1ccccc1C(F)(F)F,52.7%,58.8%,22.4%,75%,53.4%,45%,11.8%,39.1%,74.2%,117%
COC(=O)CCC1=C(C)C(C)=N/C1=C\c1[nH]c(-c2ccc[nH]2)cc1OC,29.9%,13.9%,-67% (active),16%,-7.31% (active),11.6%,4.29% (active),-22.7% (active),-29.7% (active),-31.4% (active)
O=C(COC(=O)[C@H](C[Se][Se]C[C@H](NC(=O)c1ccc(Br)cc1F)C(=O)OCC(=O)c1ccc(F)cc1)NC(=O)c1ccc(Br)cc1F)c1ccc(F)cc1,-69.9% (active),-100% (active),-100% (active),-97.6% (active),-75.7% (active),-91.4% (active),-2.67% (active),-56.2% (active),-30% (active),-39.3% (active)
NC(=O)NN=C(C1CC1)C1CC1,103%,108%,82.1%,101%,95.4%,103%,107%,125%,82.8%,85.6%
CCN(CC)CCOc1ccc(C2=C(c3ccccc3)CCc3cc(OC)ccc32)cc1,54.4%,52.3%,-76.7% (active),-21.1% (active),50.5%,-26.1% (active),-4.36% (active),-37.8% (active),-49.7% (active),-42.1% (active)
O=C(CSc1nnc(Nc2ccccc2)s1)NCCc1ccc(F)cc1,91.7%,103%,48.4%,128%,107%,106%,93.1%,117%,103%,164%
Cc1ccc(C=C2C(Cl)=C(Cl)C(Cl)=C2Cl)cc1,-10.6% (active),-43.4% (active),-88% (active),-44.6% (active),-54.8% (active),-35.1% (active),-88.8% (active),-45.2% (active),18.3%,19%
COc1cc(C2C=C(c3ccc(C)cc3)Nc3nc(SC)[nH]c(=O)c32)ccc1Oc1ccnc2cc(Cl)ccc12 (stereo not given),77%,67%,57.8%,78.2%,55.6%,67.8%,71.7%,67.5%,63.9%,75.8%
COc1cc(C2CC(=O)Nc3c2cc(Br)c2ccccc32)cc(Br)c1OC (stereo not given),41.7%,54.5%,0.792% (active),-7.53% (active),5.63% (active),3.19% (active),-2.63% (active),11.1%,30.9%,-53.1% (active)
CCN(CC)CCNc1ccc(Cl)cc1Cl,113%,113%,87.3%,103%,113%,94.6%,103%,104%,95.9%,95.1%
CCC(c1ccccc1)c1noc(CCN(CC)CC)n1 (stereo not given),105%,100%,85.5%,96.7%,101%,94.1%,101%,48.2%,83%,69.2%
COC(=O)[C@]12CC[C@@H](C)[C@H](C)[C@@H]1C1=CC[C@@H]3[C@@]4(C)C[C@@H](OC(=O)c5ccco5)[C@H](O)[C@@](C)(CO)[C@@H]4[C@H](O)C[C@@]3(C)[C@]1(C)CC2,-91.9% (active),-77.2% (active),-89.6% (active),-87.9% (active),-95% (active),-98.3% (active),-94.5% (active),-87.3% (active),-75.5% (active),-91% (active)
NC(=O)c1ccccc1NC(=O)c1ccccc1Cl,103%,101%,82.8%,141%,104%,98.3%,98.3%,97.3%,63.7%,-9.77% (active)
COc1cc(C2CC(c3ccc(C)cc3)=NN2C(C)=O)ccc1Oc1ccnc2cc(Cl)ccc12 (stereo not given),63.3%,77.5%,61.6%,11.1%,32.2%,58.1%,64.3%,74.5%,86.8%,35.1%
Cc1c(C(N)=O)sc2ncn(Cc3ccccc3)c(=O)c12,122%,97.8%,61.7%,87.8%,99.6%,-1.53% (active),121%,138%,114%,92.8%
O[C@@H]1Cc2ccc3ccccc3c2N[C@H](c2ccoc2)C1,95.9%,103%,82.3%,106%,103%,96.6%,84.4%,81.3%,88.2%,93.3%
COc1ccc(/C=N/NC(=O)c2ccc(S(C)(=O)=O)cc2)cc1OC,103%,98.3%,90.8%,96.9%,102%,89%,94.6%,103%,65.9%,92.5%
COc1ccc(CCN2CCCN3C2=Nc2ccccc2S3(=O)=O)cc1,45%,53.7%,53.4%,61.1%,51%,46.5%,0.819% (active),19.4%,24.7%,24.5%
Nc1nc(SCc2ccccc2Cl)c(-c2ccccc2)c(SCc2ccccc2Cl)n1,97.3%,104%,69.9%,97.7%,91.4%,79.6%,67.6%,78.4%,90.9%,96.3%
Cc1cc(C)n2nc(SCC(=O)Nc3sc4c(c3C(N)=O)CCC4)nc2n1,100%,103%,74.1%,125%,112%,94.7%,95.7%,102%,109%,144%
O=C1NCC(Nc2ccc(Br)cc2Cl)C(=O)N1 (stereo not given),90.7%,102%,67.7%,110%,96.2%,91.8%,117%,116%,109%,101%
O=C(CCc1nnc(SCc2ccccc2)s1)c1nc2ccccc2[nH]1,93.8%,92.7%,74.3%,95.8%,94.4%,90.7%,72.7%,68.1%,70.1%,74.4%
CCCCC1Nc2nc(SC)n(C)c(=O)c2CN(Cc2ccccc2)C1=O (stereo not given),82.8%,93.4%,72.2%,78.3%,90.2%,69.3%,117%,87%,120%,285%
C=C(C[C@@](O)(C(=O)Oc1ccccc1)C(=O)C1CCCCC1)c1ccccc1,94.4%,98%,83.8%,97.7%,112%,87.3%,106%,95.4%,101%,103%
